Shown are actives, neighbours in structure and some others; about 5.7% of the full set was active somewhere.
Gal4-VP16 FLuc: inhibits Gal4-VP16 luciferase reporter, ROR gamma counter-screen | Drosophila S2 Gal4-VP16 UAS-luciferase, luminescence, 20 h | hit rate 3.5% among 310,000 | Potency, µM (titrated, usually from 53.6 µM), hits mostly inhibitors | AID 2546;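 further: Gal4-VP16 expression switched on by copper sulfate through the metallothionein promoter; nearly all actives have a fitted effect of over 50% in size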
RORgamma inh: inhibitors of mouse ROR gamma transcriptional activity; Drosophila S2 Gal4-RORgamma UAS-luciferase reporter, 20 h; Potency, µM (series often up to 53.6 µM), usual class: inhibitors; hit rate 5.4% among 310,000; further: nearly all actives have a fitted effect of over 60% in size
Target sequence (P51450 whole entry, looked up, the tested form may be a part): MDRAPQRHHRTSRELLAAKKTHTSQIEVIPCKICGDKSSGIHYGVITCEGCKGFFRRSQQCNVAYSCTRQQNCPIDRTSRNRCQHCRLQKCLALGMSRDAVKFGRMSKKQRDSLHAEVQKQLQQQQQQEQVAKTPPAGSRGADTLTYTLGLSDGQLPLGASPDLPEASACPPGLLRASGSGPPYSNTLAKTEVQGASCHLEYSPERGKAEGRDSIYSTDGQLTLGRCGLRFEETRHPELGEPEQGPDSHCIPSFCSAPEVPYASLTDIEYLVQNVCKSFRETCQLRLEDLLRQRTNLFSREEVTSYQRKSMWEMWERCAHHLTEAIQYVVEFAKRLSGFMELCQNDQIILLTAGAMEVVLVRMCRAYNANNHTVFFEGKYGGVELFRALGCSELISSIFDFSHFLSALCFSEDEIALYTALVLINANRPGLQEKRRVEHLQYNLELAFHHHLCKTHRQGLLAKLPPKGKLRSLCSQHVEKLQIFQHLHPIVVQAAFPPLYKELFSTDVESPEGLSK
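A Gal4/UAS one-hybrid system in insect cells: metallothionein-promoter Gal4–ROR gamma fusion plus Photinus luciferase reporter. Copper sulfate 700 uM final, 20 hr ambient incubation, luminescent detection after 10 min with reagent.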
NPSR antag: blocks cAMP signaling of the human neuropeptide S receptor; Potency, µM (doses to about 38.3 µM), actives largely listed as inhibitors; CHO-NPSR cells, cAMP TR-FRET, antagonist mode; Q6W5P4; hit rate 1% among 220,000; AID 1461; further: nearly all actives have a fitted effect of over 50% in size
B2AR arrestin: recruits beta-arrestin to the human beta2-adrenergic receptor; AID 492947; Potency, µM (titrated, usually from 46.1 µM), hits mostly activators; hit rate 0.02% among 330,000; beta-arrestin recruitment to beta2AR, cell-based reporter; further: nearly all actives have a fitted effect of over 65% in size
Hits are given with their value; – = inactive; ? = inconclusive; · = not tested or not shown; [ ] = dose if it differs, or a comment. The call rests on the fitted dose curve; in most records, active means well fitted curve in the direction sought with a large enough effect; inconclusive means small, poorly fitted or top-dose-only effect, or another doubt; inactive means no such curve, though single readings can be large; an effect the other way counts as inactive or inconclusive.

SMILES	Gal4-VP16 FLuc	RORgamma inh	NPSR antag	B2AR arrestin
CCOC(=O)c1ccc(OCCOc2cccc(C)c2)cc1	–	–	·	–
Cc1csc(NC(=O)c2ccc3ccccc3n2)n1	7.1µM	2.5µM	·	–
O=C(NC1CCN(C(=O)N2c3ccccc3Sc3ccccc32)CC1)c1ccccc1F	3.5µM	?	?	–
Cc1ccc2c(NC(=S)NC(=O)c3ccccc3)cccc2n1	?	15.8µM	·	–
O=S(=O)(c1ccccc1)c1nc(Nc2cccc(O)c2)sc1Cl	–	–	–	–
Cc1ccc(-n2c(=S)[nH]c3sc4c(c3c2=O)CCc2ccccc2-4)cc1	0.63µM	0.45µM	–	–
CC(C)(C)c1ccc(-c2nnc(NC(=O)c3ccccc3)s2)cc1	?	7.94µM	–	–
O=C(NC(=S)N1CCN(Cc2ccc3c(c2)OCO3)CC1)c1ccc(Cl)cc1	0.631µM	0.447µM	–	–
COc1cccc([C@@H]2Oc3ccc(Br)cc3C(=O)[C@H]2OC(=O)Nc2ccc(C)c(Br)c2)c1	–	–	·	·
COc1ccc(OC)c(NC(=S)NC(=O)c2ccc(Br)o2)c1	?	3.98µM	·	–
Cc1ccc(C(=O)N/N=C\c2ccc(-c3ccc([N+](=O)[O-])cc3)o2)cn1	–	?	–	–
O=C(Cc1ccc(Cl)cc1)Nc1nc2ccccc2[nH]1	7.1µM	0.28µM	–	–
Cc1ccc(C)c(OCc2cc(C(=O)N3CCc4sccc4C3)no2)c1	?	2µM	·	–
CCc1c(C)c(C#N)c2nc3ccccc3n2c1Cl	–	2.82µM	?	–
Cc1cccc(CNc2ncnc3ccc(-c4ccc(C(=O)N(C)C)cc4)cc23)c1	?	–	·	·
CC(=O)Oc1ccc(N(C(C)=O)S(=O)(=O)c2cccs2)c2ccccc12	?	20µM	–	–
COc1ccc(-n2c(-c3cnccn3)n[nH]c2=S)cc1	–	?	–	–
O=c1[nH]cc(-c2ccc(Br)cc2)n1Cc1ccccc1	–	–	·	–
O=C(/C=C/c1ccccc1Cl)Nc1ccncc1	–	–	–	–
CC(C)(C)OC=O	–	–	·	·
NC(=S)N/N=C/c1ccccc1[N+](=O)[O-]	?	–	–	–
Cc1c(Cl)cccc1NC(=S)N1CCCCCC1	?	14µM	·	–
COc1cc(SC)ccc1C(=O)Nc1ncc(C)s1	?	2.5µM	–	–
C=CCNc1nc(-c2ccc(OC)cc2OC)cs1	18µM	–	–	–
C/C(=N\NC(=S)NCc1ccccc1)c1ccc(Cl)s1	8.91µM	1.41µM	–	–
SMILES	Gal4-VP16 FLuc	RORgamma inh	NPSR antag	B2AR arrestin
C=C1C[C@]23CC[C@H]4C(CO)(CO)C[C@@H](O)C[C@@]4(C)[C@@H]2CC[C@H]1C3	?	–	·	·
Cc1ccc(Cl)cc1N1CCN(C(=O)Cc2csc(Nc3nc(=S)[nH]c4ccccc34)n2)CC1	3.5µM	0.63µM	–	–
C=CCN1C(=O)C(Cc2ccc(C)cc2)S/C1=N/N=C/c1ccco1 (stereo not given)	–[0.365 µM]	–	–	–
Nc1nonc1C(=O)NCCNCc1cc(Br)ccc1OCc1ccccc1F	4µM	?	–	–
CC(=O)OC[C@@H]1O[C@H](C/C=N\O[C@@H](C)CN2CCCCc3nc(C)c(C)cc32)C=C[C@@H]1OC(C)=O	–[10 µM]	–[10 µM]	·	·
O=c1c(-c2cccs2)nc2cnc(N3CCNCC3)nc2n1C1CC1	?	–	·	·
C=CCn1c(-c2ccccc2)n[nH]c1=S	–	?	–	–
C=C1C(=O)OC2CC1C(OC(C)=O)CC(C)=CCCC(C)=CCC[C@@]2(C)O (stereo not given in full)	?	5.62µM	·	·
CCOC(=O)c1c(NC(=O)C2=C(C)NC(=S)NC2c2ccc(F)cc2)sc(C)c1C (stereo not given)	?	13µM	–	–
Cc1cccc(N2CCN(C(=O)C3CCN(c4ncnc5c4nc4n5CCCCC4)CC3)CC2)c1C	8.9µM	?	·	–
COc1ccc(C(=O)NC(=S)N2CC(C)OC(C)C2)cc1OC (stereo not given)	?	7.9µM	–	–
COc1cccc(/C=C2/SC(=S)N(CCCC(=O)Nc3ccc(O)cc3)C2=O)c1	0.355µM	0.355µM	·	–
CS(=O)(=O)c1ccc(-c2nnc(NC(=O)c3ccc(S(=O)(=O)N4CCCC4)cc3)o2)cc1	·	·	·	–
Cc1cc(/C=C2/SC(=S)N(c3ccc([N+](=O)[O-])cc3)C2=O)c(C)n1-c1cccnc1	0.89µM	3.2µM	–	–
OC[C@H]1NC[C@H](O)[C@@H](O)[C@@H]1O	–	–	·	·
Cc1ccc(SCCNC(=S)Nc2cc(C)ccc2C)cc1	7.9µM	6.3µM	–	–
S=C(NCC1CCCO1)Nc1ccc(Nc2ccccc2)cc1 (stereo not given)	?	?	–	–
C/C(=N\NC(N)=O)c1cc(Cl)cc(Cl)c1O	10µM	0.891µM	–	–
O=C(O)c1cccc(N/N=C/c2cn(-c3ccccc3)nc2-c2cccs2)c1	–	?	–	–
Cc1ccc(NC(=S)/N=C(\N)Nc2nc(C)c3cc(C)ccc3n2)c(C)c1	7.08µM	7.94µM	–	–
Cc1ccc2nc(C3CCCN(C(=S)Nc4cccc(C)c4C)C3)[nH]c2c1 (stereo not given)	?	11.2µM	–	–
CC1=CC2(O)OCCN(CCO)C2=CC1=O (stereo not given)	16µM	16µM	–	–
CC(C)(C)NC(=S)N/N=C/c1c(Cl)cccc1Cl	5µM	4.5µM	–	–
CC(C)N1C(=O)/C(=C\c2nc3ccccc3c(=O)n2-c2ccccc2)c2ccccc21	?	–	–	–
COc1cc(NC(=S)N2CCCC2)cc(OC)c1	–	–	·	–
SMILES	Gal4-VP16 FLuc	RORgamma inh	NPSR antag	B2AR arrestin
CCS(=O)(=O)NCc1ccc2[nH]c3c(c2c1)CCCC3	–	–	–	–
CN1CCN(NC(=S)NC2CCCC2)CC1	–	–	–	–
CCN(CC)CCNCc1ccc(-c2ccc(Cl)cc2)o1	–	7.9µM	–	–
CCC(Sc1nc(N)c(NC(=O)c2ccc(Br)o2)c(=O)[nH]1)C(=O)O (stereo not given)	–	–	·	–
CCOC(=O)c1sc(NC(=O)C2CC2)cc1C	–	?	–	–
COc1ccccc1N/C(N)=N/c1nc(CSc2ccc(C)cc2)cc(=O)[nH]1	7.94µM	–	–	–
CCN(CC)c1ccc(/C=N\NC(N)=O)cc1	–	?	–	–
